From PubChem BioAssay (NCI)
The panel holds about 79,000 compounds, 15% with a hit somewhere; the sample as a whole holds those more often. Unmarked numbers belong to inactive results. Calls of active or inactive are those of the source. Cut-off read from the data, not from the text of the source: active = growth inhibition above about 70%; inactive = the rest.

assay: NCI Yeast Anticancer Drug Screen. Data for the rad50 strain (AID 155);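 note: 0% = growth of vehicle-only cultures of the same strain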; conditions: S. cerevisiae rad50 strain growth inhibition; at 50.0 µM; stronger effect = higher value
Summary of the method: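 Yeast carrying a defined DNA repair defect were exposed to test compounds, and growth was compared with vehicle-treated controls to give percent inhibition.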

Compound	growth inhibition
CC/C=C/CC(=O)NCc1ccc(O)c(OC)c1	5.45%
c1ccc2cc(N3CCOCC3)ccc2c1	-19.1%
CCOC(=O)C(c1ccccc1)N(CCCN(CC)CC)c1ccccc1 (stereo not given)	-10.8%
CC(C(O)C(F)(F)F)[N+](C)(C)C (stereo not given)	34.8%
Cc1ccc(NC(=O)CCCC(=O)C(C#N)c2ccccc2Cl)cc1C (stereo not given)	0.15%
COc1ccc(/C(Cl)=C(\C=N/O)c2ccc(OC)c(OC)c2)cc1OC	-8.45%
N/C(=N\OC(=O)Nc1ccc(CSc2ccc(Cl)cc2)o1)c1ccccn1	2.9%
CCOC(=O)C(C)N1CCCCCC1 (stereo not given)	-28.8%
CC1(C)C=C(C(Br)c2ccc(Cl)cc2)C(=O)c2ccccc21 (stereo not given)	96.8% (active)
Nc1cccc(OCC(O)CN2CCN(c3ccccc3)CC2)c1 (stereo not given)	3.7%
CC(=O)C1CCC(C)(O)CC1=O (stereo not given)	-0.6%
COC(SC)(SC)c1cc(-c2c(Cl)cccc2Cl)no1	-7.25%
CSc1nc(NC2OCC(OC(C)=O)C(OC(C)=O)C2OC(C)=O)c(N=C(C)C(C)=O)c(=O)[nH]1 (stereo not given)	-3.9%
Cc1ccc(N=C(NN(C)C)C(c2ccccc2)c2ccccc2)cc1	2.55%
CCN(CC)Cc1cc(Nc2c3ccc([N+](=O)[O-])cc3nc3ccc(OC)cc23)ccc1O	83.3% (active)
O=C1C=CC(CCCCCn2ccc(=O)[nH]c2=O)C(=O)N1 (stereo not given)	-8.25%
CC(C)(C)NC(=O)NC(C)(C)C	-15.1%
CCN(C(=O)c1ccc([N+](=O)[O-])cc1)C(c1ccccc1)P(=O)(c1ccccc1)c1ccccc1 (stereo not given)	-12.4%
COC1(C2COc3cc(OCc4ccccc4)ccc3C2=O)C=C2OCOC2=CC1=O (stereo not given)	-16.6%
Cc1nc2c(=O)[nH]c3ccccc3c2o1	-3.25%

Compound	growth inhibition
CCOC(=O)C[P+](c1ccc(OC)cc1)(c1ccc(OC)cc1)c1ccc(OC)cc1	90.8% (active)
COC(=O)C1(CC(=O)c2cccs2)NC(=S)NC(=O)C1C#N (stereo not given)	9.4%
COc1ccc(/C(N)=N/OCc2ccc(C#N)cc2)cc1	-13.5%
C1OC[C@@H]([C@H]2COCO2)O1	-15.4%
Nc1cccc(C(O)c2ccccc2)c1 (stereo not given)	11.2%
Cc1ccc(Cl)c(NC(=O)COc2ccc(Cl)cc2)c1	-1.2%
COCc1ccc(C(C)(C)CC(C)(C)C)cc1	32.6%
O=C1CCCc2cc3c(cc21)CC1(C3)Cc2cc3c(cc2C1)C(=O)CCC3	-8.8%
CN1CC2=C(NC(=S)NC2c2ccccc2Cl)/C(=C/c2ccccc2Cl)C1 (stereo not given)	14.7%
N#CNC1=NC(N)C(c2nc3ccccc3[nH]2)=C(CCCC(=O)Nc2cccc([N+](=O)[O-])c2)N1 (stereo not given)	17.1%
NS(=O)(=O)c1cc(Br)ccc1Br	8.2%
Cc1nc(N)[nH]c(=O)c1-n1nnc2ccccc2c1=O	0.15%
CSc1nc(NC2OCC(O)C(O)C2O)cc(=O)n1C (stereo not given)	7.25%
C/C(N=NC(=S)N1CCCCC1)=C1\C=CC=CN1O	10.8%
[N-]=[N+]=NC12CC3C4CC5CC3C(C1)C(C5)C4C2	10.3%
O=C1OC2C(Cl)CC(Cl)CC2C=C1c1cccc([N+](=O)[O-])c1 (stereo not given)	-3.3%
O=C1c2ccccc2N2OC3(N4CCOCC4)CCCC3C12c1ccccc1 (stereo not given)	57.5%
CC(C)[C@@]12O[C@@H]1CC13OC1[C@@H](O)CC[C@@]32O (stereo not given in full)	-16.6%
O=C(NNC1=NCCCCN1)Nc1ccc(Cl)cc1	20.9%
CCN(CC)c1ccc(NC(C)=O)c(C)c1	-16.2%

assay: NCI Yeast Anticancer Drug Screen. Data for the mec2-1 strain (AID 157); conditions: S. cerevisiae mec2-1 strain, at 50.0 µM, stronger effect = higher value
Summary of the method: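 Vehicle-treated cultures served as reference for growth inhibition of compound-exposed mec2-1 yeast.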

Compound	growth inhibition
CC/C=C/CC(=O)NCc1ccc(O)c(OC)c1	-1.15%
c1ccc2cc(N3CCOCC3)ccc2c1	-27.4%
CCOC(=O)C(c1ccccc1)N(CCCN(CC)CC)c1ccccc1 (stereo not given)	-3.25%
CC(C(O)C(F)(F)F)[N+](C)(C)C (stereo not given)	5.85%
Cc1ccc(NC(=O)CCCC(=O)C(C#N)c2ccccc2Cl)cc1C (stereo not given)	-0.95%
COc1ccc(/C(Cl)=C(\C=N/O)c2ccc(OC)c(OC)c2)cc1OC	11.9%
N/C(=N\OC(=O)Nc1ccc(CSc2ccc(Cl)cc2)o1)c1ccccn1	-22.8%
CCOC(=O)C(C)N1CCCCCC1 (stereo not given)	-30.4%
CC1(C)C=C(C(Br)c2ccc(Cl)cc2)C(=O)c2ccccc21 (stereo not given)	97.4% (active)
Nc1cccc(OCC(O)CN2CCN(c3ccccc3)CC2)c1 (stereo not given)	8.6%
CC(=O)C1CCC(C)(O)CC1=O (stereo not given)	-18%
COC(SC)(SC)c1cc(-c2c(Cl)cccc2Cl)no1	-7.55%
CSc1nc(NC2OCC(OC(C)=O)C(OC(C)=O)C2OC(C)=O)c(N=C(C)C(C)=O)c(=O)[nH]1 (stereo not given)	17.7%
Cc1ccc(N=C(NN(C)C)C(c2ccccc2)c2ccccc2)cc1	-20.1%
CCN(CC)Cc1cc(Nc2c3ccc([N+](=O)[O-])cc3nc3ccc(OC)cc23)ccc1O	60.4%
O=C1C=CC(CCCCCn2ccc(=O)[nH]c2=O)C(=O)N1 (stereo not given)	3.15%
CC(C)(C)NC(=O)NC(C)(C)C	-7.95%
CCN(C(=O)c1ccc([N+](=O)[O-])cc1)C(c1ccccc1)P(=O)(c1ccccc1)c1ccccc1 (stereo not given)	-4.5%
COC1(C2COc3cc(OCc4ccccc4)ccc3C2=O)C=C2OCOC2=CC1=O (stereo not given)	-18%
Cc1nc2c(=O)[nH]c3ccccc3c2o1	7%

Compound	growth inhibition
CCOC(=O)C[P+](c1ccc(OC)cc1)(c1ccc(OC)cc1)c1ccc(OC)cc1	95.8% (active)
COC(=O)C1(CC(=O)c2cccs2)NC(=S)NC(=O)C1C#N (stereo not given)	3.55%
COc1ccc(/C(N)=N/OCc2ccc(C#N)cc2)cc1	-21.4%
C1OC[C@@H]([C@H]2COCO2)O1	-11.4%
Nc1cccc(C(O)c2ccccc2)c1 (stereo not given)	-1.15%
Cc1ccc(Cl)c(NC(=O)COc2ccc(Cl)cc2)c1	28.3%
COCc1ccc(C(C)(C)CC(C)(C)C)cc1	8.4%
O=C1CCCc2cc3c(cc21)CC1(C3)Cc2cc3c(cc2C1)C(=O)CCC3	-7.25%
CN1CC2=C(NC(=S)NC2c2ccccc2Cl)/C(=C/c2ccccc2Cl)C1 (stereo not given)	13.2%
N#CNC1=NC(N)C(c2nc3ccccc3[nH]2)=C(CCCC(=O)Nc2cccc([N+](=O)[O-])c2)N1 (stereo not given)	17.1%
NS(=O)(=O)c1cc(Br)ccc1Br	12.9%
Cc1nc(N)[nH]c(=O)c1-n1nnc2ccccc2c1=O	17.1%
CSc1nc(NC2OCC(O)C(O)C2O)cc(=O)n1C (stereo not given)	-0.45%
C/C(N=NC(=S)N1CCCCC1)=C1\C=CC=CN1O	-6.8%
[N-]=[N+]=NC12CC3C4CC5CC3C(C1)C(C5)C4C2	0.6%
O=C1OC2C(Cl)CC(Cl)CC2C=C1c1cccc([N+](=O)[O-])c1 (stereo not given)	12.2%
O=C1c2ccccc2N2OC3(N4CCOCC4)CCCC3C12c1ccccc1 (stereo not given)	21.9%
CC(C)[C@@]12O[C@@H]1CC13OC1[C@@H](O)CC[C@@]32O (stereo not given in full)	-1.05%
O=C(NNC1=NCCCCN1)Nc1ccc(Cl)cc1	6.8%
CCN(CC)c1ccc(NC(C)=O)c(C)c1	21.1%
